Molecules are shown by their SMILES. In all, about 340,000 compounds went through this assay and about 3,300 (0.97%) were called active. The list comes from a sample in which actives are over-represented; it also holds similar structures and randomly drawn compounds. A number with no mark means an inactive call.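 Rule for the calls: active = mean activation above about 17%, with every replicate also reaching it (limit read from the data, passing the limit was not always enough); inconclusive = only one of the two conditions met; inactive = the rest.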

Chain of Protein FosB (Mus musculus) (P13346 whole entry, looked up): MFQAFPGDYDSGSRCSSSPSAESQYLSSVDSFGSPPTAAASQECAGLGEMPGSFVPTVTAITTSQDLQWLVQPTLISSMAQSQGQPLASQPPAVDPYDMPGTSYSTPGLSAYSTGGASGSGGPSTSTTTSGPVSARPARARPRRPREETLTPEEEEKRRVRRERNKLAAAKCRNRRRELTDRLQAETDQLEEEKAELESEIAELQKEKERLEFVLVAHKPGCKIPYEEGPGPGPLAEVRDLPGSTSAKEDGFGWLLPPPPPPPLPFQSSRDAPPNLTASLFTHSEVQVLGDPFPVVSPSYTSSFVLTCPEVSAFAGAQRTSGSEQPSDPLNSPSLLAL

The test concerns the target Protein FosB (Mus musculus) (UniProt P13346). Kind of test: enhancers of mouse delta FosB DNA binding – biochemical, fluorescence polarization, TAMRA-CDK5 oligo, single point, primary screen (AID 493131).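 Note: fluorescence polarization rise as delta FosB binds a TAMRA Cdk5 AP-1 oligo.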 As to conditions: purified delta FosB, at 25 µM, hits give high values, percent of positive-control signal above neutral wells.
Consider `CCSc1ccccc1C(=O)Nc1ccc2c(c1)OCO2`, for which the activation is 0.935%.
The value for `CN(CC(=O)Nc1ccc(Cl)cc1)C(=O)c1ccc(COc2ccccc2)cc1` was -1.5%.
The value for `O=C(CN1CCN(c2ccc(Cl)cc2)CC1)c1ccccc1` was 1.64%; that for `COc1ccc(CCN(C)C(=O)C23CC4CC(CC(Cl)(C4)C2)C3)cc1OC` was -11.5%.
The value for `CC(Oc1cccc(NC(=O)c2cccs2)c1)C(=O)c1ccccc1` (stereo unspecified) was -3.07%; that for `CCn1c(=O)c2cc(C(=O)Nc3cccc(C(C)=O)c3)sc2c2ccccc21` was 73.2% (active).
With `O=S(=O)(NCC1CN(S(=O)(=O)c2ccc3c(c2)OCCO3)C1)c1c(F)cccc1F`, the activation is 2.95%.
With `COc1ccccc1NC(=O)Nc1nnc(Cc2ccc(F)cc2)s1`, the activation is -2.06%.
The value for `O=C(COc1ccccc1Cl)Nc1ccc(C(=O)c2ccc(C(=O)O)cc2)cc1` was -0.74%; that for `O=c1c(/C=N/O)coc2ccc(Cl)cc12` was -6.61%.
Consider `O=C(O)C1CCN(S(=O)(=O)N2CCOCC2)CC1`, for which the activation was 1.05%.
On to `Cc1cc(=O)oc2cc(OC(C)C(=O)Nc3ccc(N4CCOCC4)cc3)ccc12` (stereo unspecified), for which the activation was 14.2%.
Consider `COc1cc(OC)cc(C(=O)N[C@H](C(=O)NNC(=O)c2ccc(Br)cc2)C(C)C)c1`, for which the activation was 23.4% (active).
In the case of `Cc1ccc(-c2cnc(NC(=O)CCC(=O)N(C)Cc3ccccc3)n2C)cc1` it was -2.74%.
The value for `COc1ccc(S(=O)(=O)N(CC(=O)N/N=C/c2ccc(C(=O)O)cc2)Cc2ccccc2)cc1OC` was -11.9%.
In the case of `Cc1ccsc1C(=O)NNC(=O)COc1ccc(Br)cc1` it was -0.652%.
In the case of `CCOC(=O)N1CCN(S(=O)(=O)c2ccc(-n3cnnn3)cc2)CC1`, the activation was -6.35%.
The value for `O=C(O)c1cccnc1NC1CCCC1` was 1.59%; that for `Cc1ccc(S(=O)(=O)N2CCC(Oc3ccc(-n4cnnn4)cc3)CC2)cc1` was 58.6% (active); that for `O=C(Nc1nnc(C2COc3ccccc3O2)o1)c1ccc(F)cc1` (stereo unspecified) was 1.05%.
In the case of `CC1(C)CC(=O)CC2(C1)NCC(c1ccccc1Cl)c1c2[nH]c2ccccc12` (stereo unspecified), the activation was -13.7%.
In the case of `O=C1CC(Sc2ncn[nH]2)C(=O)N1c1ccccc1` (stereo unspecified), the activation is 1.52%.
For `COc1cc(C2C(C(=O)Nc3ccccc3OC)=C(C)Nc3ncnn32)ccc1O` (stereo unspecified), the activation is -9.43%.
Regarding `O=C(NCCOc1ccccc1F)Nc1ccc(Br)cc1`, the activation was -2.98%.
In the case of `Cc1cccc(OCC(O)CN2CCN(CCN3C(=O)c4cccc5cccc(c45)C3=O)CC2)c1C` (stereo unspecified) it was 62.2% (active).
The value for `Fc1ccc(-c2ccc(CNCc3ccccn3)o2)cc1Cl` was -10.2%.
Take `COc1ccc(CCN2C(=O)CC(N3CCC(C(N)=O)CC3)C2=O)cc1OC` (stereo unspecified): the activation is -2.97%.
The value for `Cc1cc(C)c2nc3nc(C)cc(C)c3c(N)c2c1` was 25.9% (active); that for `COc1ccc(C)cc1NC(=O)CN(C)S(=O)(=O)c1ccc2c(c1)n(C)c(=O)c(=O)n2C` was -14%.
In the case of `COC(=O)CC1=NN(c2nc(C)cc(C)n2)C(=O)C1` it was 0.664%; in that of `CC(=O)Nc1ccc(S(=O)(=O)NCC(=O)OCc2cc(=O)oc3ccc4ccccc4c23)cc1`, 38.6% (active); in that of `O=C(O)C1C2C=CC(O2)C1C(=O)Nc1ccccn1` (stereo unspecified), 2.08%.
In the case of `C#CCOCCOCCOCCNc1nc(N2CCN(C(=O)[C@H](Cc3ccc(O)cc3)n3cc(C(N)CC(C)C)nn3)CC2)nc(N2CCN(C(=O)[C@H](CCC(=O)O)n3cc(C(N)[C@H](C)CC)nn3)CC2)n1` (stereo partly specified) it was 2.04%; in that of `CCOC(=O)C1=C(O)/C(=C/c2ccc(OCC(=O)Nc3ccc(C)cc3)cc2)N=C1C`, 30.5% (active); in that of `Cc1sc2ncnc(N3CCC(C(=O)Nc4ccc(F)cc4Cl)CC3)c2c1C`, -2.12%.
For the compound `Nc1nc(NCCCN2CCOCC2)nc(Nc2ccccc2)c1[N+](=O)[O-]`, the activation is 4.67%.
`O=C(CN1C(=O)c2cccc3cccc(c23)C1=O)N1CCCCC1`: the activation is 2.41%.
In the case of `Cc1ccc(C(C)C)c(OCCSc2nc3ccccc3n2CC(=O)O)c1`, the activation is -20.9%.
In the case of `NC(=O)Nc1ccc(C(=O)OCC(=O)NC2CCCc3ccccc32)cc1` (stereo unspecified) it was 0.99%.
The value for `COc1ccc2c(CC(=O)Nc3nnc(C4CC4)s3)coc2c1` was -0.902%; that for `CCCCNC(=O)C(C)N(CCN(C)C)C(=O)CCCCCN1C(=O)NC(c2ccc(Cl)cc2)C(C(=O)OCc2ccccc2)=C1C` (stereo unspecified) was 18.2% (active).
As for `CCc1ccc(CNC(=O)C2CCN(c3nnc(C)c4c(C)n(-c5ccc(C)cc5)nc34)CC2)cc1`, the activation is 82.7% (active).
In the case of `COc1ccc(C)cc1NC(=O)CSc1ccc(Cl)cc1` it was -7.74%; in that of `CCn1cc(C(=O)OCC(=O)Nc2cccc(C)c2)c(=O)c2ccc(C)nc21`, -9.83%; in that of `Cc1cc(Nc2cc(N3CCN(C)CC3)nc(Sc3ccc(NC(=O)C4CC4)cc3)n2)n[nH]1`, 3.28%.
In the case of `C=CCNC(=O)c1cc(-c2ccccc2O)on1`, the activation is -2.37%.
As for `O=C(CCc1ccccc1)Nc1ccc(NC(=O)C2CC2)nc1`, the activation was 4.2%.
The value for `CCCC1C(=O)N2C(N(C)C)=Nc3ccc(C)cc3N2C1=O` (stereo unspecified) was 6.69%; that for `COC(=O)C(C(=O)Nc1cccc(Cl)c1C)C1CCCC1` (stereo unspecified) was 0.709%; that for `O=C(Nc1ccccc1)Nc1nnc(COc2ccccc2F)s1` was 28.4% (active).
The value for `COc1ccc(CCNC(=O)c2nnc(CS(=O)(=O)c3ccccc3)o2)cc1OC` was -8.02%.
With `C#Cc1ccc([C@@H]2C=C(C(=O)O)O[C@H](OCCCCO)C2)cc1`, the activation was -5.67%.
The value for `CCOc1ccc(CNC(=O)C2CCCN(c3nnc(C)c4c(C)n(-c5ccccc5)nc34)C2)cc1` (stereo unspecified) was -5.11%; that for `COc1ccc(Cn2c(=S)[nH]c3cc(C(=O)N4CCCCC4)ccc3c2=O)cc1` was 67.5% (active).
For the compound `Cc1cccc(C)c1NC(=O)C1(C)c2cccc[n+]2CC(=O)N1Cc1cccs1` (stereo unspecified), the activation was -6.06%.
The value for `Cc1ccccc1CC1(CO)CCCN(Cc2ccc3c(c2)OCCO3)C1` (stereo unspecified) was -8.09%; that for `O=C(Cn1nnc(-c2ccc3c(c2)OCO3)n1)NCc1ccco1` was 33.3% (active); that for `Cc1onc(-c2ccccc2Cl)c1C(=O)N(Cc1ccc(N(C)C)cc1)C(C)C` was -12.7%.
For `COc1ccc(-n2c(SCC(=O)Nc3sc4c(c3C#N)CCCC4)nnc2-c2ccc(O)cc2)cc1`, the activation is 23.1% (active).
In the case of `O=C(Nc1ccc(C(=O)NCc2ccccc2Cl)cc1)C1=CSCCO1` it was -4.85%; in that of `O=C(COc1ccccc1)Nc1ccc(F)cc1`, -2.09%.
In the case of `CCc1nc2oc3ccccc3c(=O)c2c(=O)n1Cc1ccc(OC)cc1`, the activation was -18.5%.
As for `Cc1nc(-c2ccc(Cl)cc2)sc1C1(C)CC(c2ccc(Br)cc2)=NO1` (stereo unspecified), the activation is -6.82%.
On to `COc1ccc(C(=O)Nc2cc(C)c(NC(=O)c3ccccc3OC)cn2)cc1`, for which the activation is -13.9%.
The value for `COc1ccccc1N1CCN(C(=O)c2cc(=O)c3cc(C)cc(C)c3o2)CC1` was -12.4%; that for `O=C(Cn1nnc(-c2ccccc2)n1)NCc1ccc2c(c1)OCO2` was 22.6% (active); that for `O=C(CN1C(=O)S/C(=C\c2ccccc2F)C1=O)NCCCn1ccnc1` was -4.31%.
In the case of `COc1ccc(C)cc1NC(=O)CCCN1C(=O)NC(C)(C)C1=O` it was 1.82%.
With `COc1ccc(Cn2c(O)c(/C=C3/C=CC=N3)c(=O)[nH]c2=O)cc1`, the activation was 25.7% (active).
On to `Cc1ccc(NC(=O)/C(=C\c2ccccc2)NC(=O)c2ccco2)cc1`, for which the activation is 10.9%.
The value for `COc1ccc(S(=O)(=O)N2CCN(C(C)C(=O)Nc3ccc(C(C)C)cc3)CC2)cc1` (stereo unspecified) was -3.44%.
The value for `CCN1CCN(c2nc(Nc3cccc(F)c3)nc(N)c2[N+](=O)[O-])CC1` was 10.8%.
The value for `O=C(CCCn1c(=O)[nH]c2cc(Cl)ccc2c1=O)NCCN1CCN(c2ccccc2)CC1` was -5.22%; that for `Cc1ccc(OCC(=O)NCCCNC(=O)c2cccnc2)cc1C` was 2.57%.
`CCCOc1ccc(C(=O)C(CCC(CNCC)C(=O)c2ccc(OCCC)cc2)CNCC)cc1` (stereo unspecified): the activation is 18.7% (active).
In the case of `Cc1sc2nc(CSCC(=O)NC3CCCCC3)[nH]c(=O)c2c1C` it was -10.1%; in that of `O=C(NCc1cccnc1)C12CC3CC(CC(C3)C1)C2`, 0.989%.
The value for `COC(=O)c1cc(C(=O)N(Cc2ccccc2)c2ccccn2)cc([N+](=O)[O-])c1` was -5.79%.
As to `Cc1ccc(OCC(=O)Nc2ccccc2C(=O)NC2CC2)cc1C`, the activation is 36.7% (active).
In the case of `O=C(CSCc1ccc([N+](=O)[O-])cc1)Nc1cccc(C(=O)Nc2ccccc2C(=O)O)c1` it was -3.8%; in that of `Cc1ccc(Cn2nnc3c(=O)n(CC(=O)N4CCCCC4)cnc32)cc1`, 3.79%; in that of `Brc1ccccc1C1Nc2cccc3cccc(c23)N1`, -8.49%.
In the case of `O=C(c1ccc(F)cc1)c1cn(Cc2ccc(F)cc2)c2cc3c(cc2c1=O)OCCO3`, the activation is -2.37%.
Turning to `CCCCNC(=O)C(C)N(CCN(C)C)C(=O)CCCN1C(=O)NC(c2ccc(Cl)cc2)C(C(=O)OCc2ccccc2)=C1C` (stereo unspecified), the activation is -3.28%.
On to `CCOC(=O)CCC(NC(=O)c1ccc(CNc2nc3cc(C(F)(F)F)ccc3nc2C(=O)OCC)cc1)C(=O)OCC` (stereo unspecified), for which the activation was -4.97%.
The value for `CC(=O)Nc1ccc(S(=O)(=O)N2CCSCC2)cc1` was -10.4%.

For the origin of these results see PubChem BioAssay AID493131 (Broad Institute, 2011).
